Assay results reported in PubChem BioAssay (NCI).
This is part of a sample that, as a whole, favours compounds with a hit. Of some 83,000 tested, about 20% had one in any assay.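 Negative percent growth values reflect cell death: -40 means 40% of the cells present at the start died, and -100 means all died.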 Calls of active or inactive are those of the source. Rule for the calls: active = growth percent below 10; inactive = the rest.

Tested on: MDA-MB-231 breast
Experiment: NCI-60 one-dose screen, 48 h (100 = growth as untreated, 0 = no growth, -100 = all killed)
Conditions: 10 µM unless noted

SMILES	growth
CCN1C(=O)N(CC)C2C1NN=c1s/c(=C\c3ccccc3F)c(=O)n12 (stereo not given)	15.2% (inactive)
O=C(CSC(=S)n1cnnc1)NC(=O)c1ccccc1	112% (inactive)
CC(=O)n1nc(C(=O)OC(C)(C)c2ccccc2)c2ccccc21	85.4% (inactive)
Oc1c(I)cc(I)cc1CNCc1ccccn1	38.3% (inactive)
COc1ccc(C(=O)Nc2cccc(-c3cc(=O)c4c(OC)c(OC)c(OC)cc4o3)c2)cc1	57.2% (inactive)
COc1ccccc1NC(=O)N=Nc1c(O)[nH]c2ccccc12	82.7% (inactive)
O=C(CSc1nnc(-c2cnccn2)n1-c1ccccc1)c1ccc(Cl)cc1	99.8% (inactive)
COc1ccc(/C=C(\C#N)n2nnc3ccc(Cl)cc32)cc1	76.1% (inactive)
Cc1ccc(C[P+](c2ccccc2)(c2ccccc2)c2ccccc2)cc1	18.7% (inactive)
COc1ccc2[nH]c(C(=O)N3CCN(C(=O)OCc4ccc5c(Cl)cc(Cl)c(O)c5n4)CC3)cc2c1	-82.2% (active)
COc1ccc(C(=O)/C=C/c2c(C(F)(F)F)nc3ccccn23)cc1OC	26.2% (inactive)
Cn1c(=O)c2nc(/C=C/c3ccccc3)c(=O)[nH]c2n(C)c1=S	105% (inactive)
Cc1c[n+](Cc2ccc3ccccc3c2)cn1Cc1ccc2ccccc2c1	-8.23% (active)
O=C1/C(=C/c2ccccc2O)CC/C1=C\c1ccccc1O	44.3% (inactive)
N#Cc1ccc2c(c1)C(=O)c1c-2n(CCCN)c(=O)c2cc([N+](=O)[O-])ccc12	-100% (active)
CCCCCCCCCCCCCCCCOCCCOP(=O)(O)C1CCCN(O)C1=O (stereo not given)	42.7% (inactive)
CCOC(=O)C#Cc1c(C(=O)OCC)nnn1Cc1ccc([N+](=O)[O-])cc1	83.1% (inactive)
CCN1C(=S)N(c2ccccc2)C2NC(=S)N(/N=C/C=C/c3ccccc3OC)C21 (stereo not given)	10.5% (inactive)
CCOc1nc(-c2ccccc2)cc2c(O)c(C(=O)N/N=C/c3ccccc3)[nH]c(=O)c12	117% (inactive)
CCNCCNc1cc(-c2ccc(C(F)(F)F)cc2)c(C#N)c2nc3ccccc3n12	-79.8% (active)

SMILES	growth
NC(N)=NCCCCCNc1noc(Cc2c[nH]c3cc(Br)ccc23)n1	69.4% (inactive)
Cc1c(O)cc(-c2cnc(Nc3ccccc3)s2)c(O)c1C	99.2% (inactive)
CCCCCCCCCc1ccc(OCCOCCOCCOCCOCCOCCOCCOCCOCCO)cc1	-38.1% (active)
CCOC(=O)C1=C(N)Oc2c(sc3c(F)cccc23)C1c1ccc(O)cc1 (stereo not given)	36.9% (inactive)
CCOC(=O)c1cc(C)n(-c2ccc(C(=O)O)cc2)c1C	80% (inactive)
O=c1[nH]c(-c2ccccc2)nc2sc3cc(O)ccc3c12	101% (inactive)
CCc1ccccc1-n1c(-c2ccc(OC)cc2)cc(-c2ccc(OC)cc2)c(C#N)c1=O	62% (inactive)
COC(=O)C1Cc2ccccc2CN1C(=O)c1ccc2c(c1)Cc1ccccc1-2 (stereo not given)	42.3% [50 µM] (inactive)
COc1cccc(/C=C2\COc3ccc(O)c(O)c3C2=O)c1	0.944% (active)
CCCCn1c(=O)[nH]c(N)c([C@@H]2c3c([nH]c(=O)n(CCCC)c3=O)Oc3ccc4ccccc4c32)c1=O	55.4% (inactive)
COc1cc2c(c(OC)c1OC)CCC(c1cccc(NC(=O)c3ccc(Br)cc3)c1)O2 (stereo not given)	82.6% (inactive)
NC(=O)C(=O)c1ccccc1NC=O	97.7% (inactive)
NC(=O)c1cc(I)ccc1NC(=O)/C=C/c1ccccc1	31.6% (inactive)
O=[N+]([O-])c1ccc(O)cc1Br	95.4% (inactive)
COc1ccc(OC)c(Nc2nnc(-c3ccc(O)c(OC)c3)o2)c1	69.4% (inactive)
C=CCn1c(C)nc2ccc(Nc3nc(Nc4ccc5nc(C)n(CC=C)c5c4)c4ccccc4n3)cc21	-78.8% (active)
Cn1c(=O)cc2c3c(c(NCCCO)ccc31)C(=O)c1ccccc1-2	58.1% (inactive)
O=S(=O)(c1ccccc1)n1cc2c(c1)-c1nc(Nc3ncccn3)sc1CC2	52.5% (inactive)
O=S(=O)(NCCCNc1nccc(-c2c(-c3ccc(F)c(O)c3)nc3sccn23)n1)c1ccccc1	47.2% (inactive)
C=C(C)[C@@H]1CC[C@]2(C(=O)O)CC[C@]3(C)[C@H](CC[C@@H]4[C@@]5(C)CCC(NC(=O)c6cccc(OC(C)=O)c6OC(C)=O)C(C)(C)[C@@H]5CC[C@]43C)[C@@H]12 (stereo not given in full)	11.9% (inactive)
